# Reference: PubChem BioAssay AID463195 (Sanford-Burnham Center for Chemical Genomics, 2010)
# The campaign covered roughly 330,000 compounds. About 4,600 (1.4%) were called active. The sample holds actives, similar compounds and a random draw of the others, so the mix is not that of the screen.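 How the source made its calls: active means inhibition of 40% or more at the single tested concentration; inactive means the rest.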
# Assay: growth inhibitors of isogenic TIM10 control yeast, primary screen, counter-screen for tim10-1 yeast inhibitor project, luminescence, uHTS (AID 463195);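 further: wild-type TIM10 isogenic control strain grown at permissive 25 °C; 0% = DMSO yeast wells and 100% = minimal medium wells without yeast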
# Conditions: S. cerevisiae TIM10 strain growth, BacTiter-Glo luminescence, 24 h; at 10 µM; stronger effect = higher value
row,SMILES,inhibition
1,CCc1cc(C(=O)c2ccc(OC)cc2)c(NC(=O)CN2CCN(C)CC2)s1,14.6% (inactive)
2,COC(=O)c1onc(-c2c(OC)cc(OC)cc2OC)c1C(=O)OC,6.8% (inactive)
3,COc1ccccc1Nc1nc(N)nc(CSC(=S)N2CCOCC2)n1,31.8% (inactive)
4,COc1ccccc1C(=O)CSc1cccc[n+]1[O-],-4.59% (inactive)
5,CS(=O)(=O)N(CC(=O)N1CCOCC1)c1ccc2c3c(cccc13)CC2,8.14% (inactive)
6,Cc1ccc(Nc2nc(C)cc(C)c2C(N)=O)cc1,6.89% (inactive)
7,Cc1cc2cc(CNC(=O)c3cccs3)ccc2[nH]1,-0.032% (inactive)
8,Oc1ccc2ccc3cccc[n+]3c2c1,-22.6% (inactive)
9,CC1CCCN(c2ccc(C(=O)NCCc3ccccc3)cn2)C1 (configuration not stated),20.8% (inactive)
10,COc1ccc2nc(N3CCN(C(=O)c4ccc([N+](=O)[O-])o4)CC3)sc2c1,43.2% (active)
11,Cc1cc(C)c(C)c(S(=O)(=O)Nc2ccc(O)cc2)c1C,11.4% (inactive)
12,Cc1ccc(/C(N)=N/OC(=O)COc2ccc(Cl)c(C)c2)cc1,30.7% (inactive)
13,Cc1csc(NC(=S)Nc2cccc(Cl)c2)n1,45.7% (active)
14,C/C(=N\Nc1ccc([N+](=O)[O-])cc1)c1ccc(-n2nncc2C(C)(C)C)cc1,8.53% (inactive)
15,CCN(CC)c1ccc(/C=N/NC(=O)c2cnccn2)c(O)c1,44.5% (active)
16,COc1ccc(OC)c2sc(NC(=O)C3COc4ccccc4O3)nc12 (configuration not stated),43.3% (active)
17,O=C(CCNC(=O)c1ccc(Br)cc1)Nc1cccc(S(=O)(=O)N2CCCCC2)c1,-7.56% (inactive)
18,COC(=O)c1ccc(/C=C2/C(=O)Oc3ccccc32)cc1,25.7% (inactive)
19,Cc1cc(C(F)(F)F)nc(SCC(=O)Nc2nccs2)n1,2.33% (inactive)
20,Cc1ccc(NC(=O)c2cccs2)cc1S(=O)(=O)N(C)C,46.1% (active)
21,Cc1cccc(NC(=O)Nc2cccc(Oc3c(F)c(F)c(F)c(F)c3F)c2)c1,8.17% (inactive)

row,SMILES,inhibition
1,O=C1c2ccccc2C(=O)c2c1cccc2N1CCN(CCO)CC1,12.2% (inactive)
2,COc1ccc(OCc2cc(C(=O)N3CCCC3)no2)c2ccccc12,-11.8% (inactive)
3,FC(F)(F)C1CCCN(c2nsc3ccccc23)C1 (configuration not stated),2.15% (inactive)
4,COc1ccc(C/C(N)=N/OC(=O)c2ccco2)cc1OC,-7.79% (inactive)
5,CC1CC(C)(C)NC(=S)N1CCC(=O)N1CCN(Cc2ccccc2)CC1 (configuration not stated),-2.23% (inactive)
6,CCN(CC)CCNC(=O)c1sc2ncn(CC(=O)Nc3ccc(C)c(Cl)c3)c(=O)c2c1C,-10.3% (inactive)
7,COCCCNC(=O)C1CC(=O)N(CCc2ccc(F)cc2)C1 (configuration not stated),-8.81% (inactive)
8,COC(C/C=C/C(=O)[C@@H](C)OCc1ccccc1)OC,50.1% (active)
9,Cc1ccc(S(=O)(=O)N2CCOCC2)cc1C(=O)NC(=S)N(Cc1ccccc1)C(C)C,15.5% (inactive)
10,CCCn1c(C)cc(-c2csc(NC(=O)CCc3nc4ccccc4c(=O)[nH]3)n2)c1C,-24.7% (inactive)
11,O=C(COC(=O)c1cc([N+](=O)[O-])ccc1NCc1ccccc1)NC1CCCCC1,-9.16% (inactive)
12,Cc1nn(Cc2ccccc2)c(C)c1C(=O)N1CCN(CC(=O)Nc2ccccc2Cl)CC1,16.3% (inactive)
13,C/C(=N/NC(=S)Nc1ccccc1)c1ccc2c(c1)OCO2,43.2% (active)
14,COc1ccc2oc(=O)cc(CN3CCOCC3)c2c1,-8.83% (inactive)
15,COCCNc1nc(-n2nc(C)cc2C)nc2sc3c(c12)CCCC3,26.3% (inactive)
16,O=C(Nc1ccc(Cl)c(Cl)c1)N1CC=C(c2ccccc2)CC1,48.1% (active)
17,O=C(N/N=C/c1cccc(O)c1)c1cc2c(ccc3ccccc32)o1,7.41% (inactive)
18,CC/S(CC1CC1(Cl)Cl)=N\S(=O)(=O)c1ccc(C)cc1 (configuration not stated),0.564% (inactive)
19,NS(=O)(=O)c1ccc(N=Nc2c(O)[nH]c3ccc(Br)cc23)cc1,-10.2% (inactive)
20,CC(=O)C[C@H](O)CC(=O)[C@@H]1OC(=O)[C@@H](C)C/C=C\Cc2ccccc21,4.22% (inactive)
21,CC(C)(C)c1ccc(CN2C(=O)c3ccccc3S2(=O)=O)cc1,11% (inactive)

row,SMILES,inhibition
1,O=S(=O)(NC1CCCCC1)c1ccc(F)c2ccccc12,48.4% (active)
2,COc1cc(NC(=O)c2cccs2)ccc1NC(=O)c1ccccc1Cl,40.9% (active)
3,COc1ccc2c(c1OC)C(=O)N(c1ccc(O)cc1)C2,-21.6% (inactive)
4,Cc1ccccc1OCC(=O)Nc1ccc(S(=O)(=O)N2CCOCC2)cc1,18.7% (inactive)
5,O=C(/C=C/Nc1ccccc1)c1cnc(-c2ccccc2)s1,3.58% (inactive)
6,CCCCCNC(=O)c1cccnc1SCC(=O)Nc1ccccc1OC,1.04% (inactive)
7,C=CCO/N=C/C1=C(O)C(C(=O)OC)C(C)(C)CC1=O (configuration not stated),6.77% (inactive)
8,O=C(Nc1ccc([N+](=O)[O-])cc1)C1CC12CCC2 (configuration not stated),14.3% (inactive)
9,O=[N+]([O-])c1ccccc1/C=C/CN1CCC(O)CC1,-13.6% (inactive)
10,COc1ccc(S(=O)(=O)N(CC(=O)N/N=C/c2ccc(C(=O)O)cc2)Cc2ccccc2)cc1OC,-21.2% (inactive)
11,CCCOc1ccc(NC(=O)C2OC3OC(C)(C)OC3C3OC(C)(C)OC23)cc1 (configuration not stated),-2.42% (inactive)
12,O=C(CNC(=O)c1cccnc1)N/N=C/c1cc(Br)c(O)c(Br)c1,-19.5% (inactive)
13,Cc1cc(C(=O)NNC(=O)CCC2CCCCC2)c(C)o1,-5.54% (inactive)
14,Cc1[nH]c2ccccc2c1C(=O)CSCC(=O)O,13.1% (inactive)
15,O=[N+]([O-])c1ccccc1/C=C/CN1CCCC(CO)C1 (configuration not stated),-25% (inactive)
16,C=CCN(c1ccc(Cl)cc1)S(=O)(=O)c1cccc(C(=O)OCC(=O)N(C)C)c1,-12.8% (inactive)
17,CCN1CCN(c2ccc(NC(=O)c3cnccn3)cc2)CC1,-4.6% (inactive)
18,Cc1ccc(N(CC(=O)NCC2CCCO2)C(=O)CNS(=O)(=O)c2ccc(Cl)cc2)cc1 (configuration not stated),11.1% (inactive)
19,O=C(Oc1ccc([N+](=O)[O-])cc1)c1ccc2ccccc2n1,40.4% (active)
20,COc1cccc(NC(=O)CN(C)C(=O)/C=C/c2cn(-c3ccccc3)nc2-c2cccs2)c1,-5.41% (inactive)
